Reference: ChEMBL document CHEMBL3988442, “University of Dundee, Small-Polar-MMV Screening Library” (2021)
For some assays here: Measured potencies and affinities stand elsewhere.

Assays:
Parameters in all cases: scale not given: direction of the effect not stated beside the values
[1] = target: Protein translocase subunit SecA (Escherichia coli (strain K12)) (UniProt P10408); test: Assay to Identify E. coli SecA ATPase Inhibitors; type: functional; conditions: 30 µM
[2] = target: T1, Ubiquitin-activating enzyme e1, putative (Leishmania donovani (strain BPK282A1)) (UniProt E9BSI1); test: Leishmania donovani Ubiquitin Activating Enzyme (LdE1); type: functional; conditions: 30 µM
T1 sequence (whole entry): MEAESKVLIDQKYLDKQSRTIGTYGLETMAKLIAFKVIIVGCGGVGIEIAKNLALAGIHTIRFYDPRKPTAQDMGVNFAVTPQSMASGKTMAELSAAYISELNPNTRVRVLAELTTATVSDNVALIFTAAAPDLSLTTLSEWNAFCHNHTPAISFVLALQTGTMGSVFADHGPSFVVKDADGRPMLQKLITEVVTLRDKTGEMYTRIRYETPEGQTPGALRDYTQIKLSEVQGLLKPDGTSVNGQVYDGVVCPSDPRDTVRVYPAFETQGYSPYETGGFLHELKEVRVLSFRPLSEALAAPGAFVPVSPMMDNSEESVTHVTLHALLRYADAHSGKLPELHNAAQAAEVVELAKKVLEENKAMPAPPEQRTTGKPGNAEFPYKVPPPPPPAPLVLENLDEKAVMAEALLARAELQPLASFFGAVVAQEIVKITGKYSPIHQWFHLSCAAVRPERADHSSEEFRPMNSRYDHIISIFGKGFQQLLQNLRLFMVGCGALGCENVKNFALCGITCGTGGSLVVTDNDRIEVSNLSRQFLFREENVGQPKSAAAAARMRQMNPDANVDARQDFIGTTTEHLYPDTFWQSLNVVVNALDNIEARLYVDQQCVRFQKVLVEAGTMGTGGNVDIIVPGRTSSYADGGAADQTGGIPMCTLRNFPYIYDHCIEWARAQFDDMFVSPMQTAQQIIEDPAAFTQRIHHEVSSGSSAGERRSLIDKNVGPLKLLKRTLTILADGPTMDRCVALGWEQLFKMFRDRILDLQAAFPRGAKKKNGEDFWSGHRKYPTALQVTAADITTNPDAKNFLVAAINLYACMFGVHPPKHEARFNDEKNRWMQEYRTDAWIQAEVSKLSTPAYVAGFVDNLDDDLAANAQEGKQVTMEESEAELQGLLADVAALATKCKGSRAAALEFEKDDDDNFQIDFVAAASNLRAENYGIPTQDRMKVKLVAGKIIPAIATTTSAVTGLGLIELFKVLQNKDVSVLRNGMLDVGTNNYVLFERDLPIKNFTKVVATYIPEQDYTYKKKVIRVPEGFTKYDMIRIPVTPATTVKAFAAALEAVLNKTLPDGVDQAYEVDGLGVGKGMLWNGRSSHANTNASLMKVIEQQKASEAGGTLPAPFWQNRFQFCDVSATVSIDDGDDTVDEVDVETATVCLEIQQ

[3] = target: AMP-activated protein kinase, AMPK (Homo sapiens) (UniProt P54646+O43741+P54619+Q9UGJ0+Q9Y478+Q13131+Q9UGI9); test: AMP-dependent Kinase enzyme assay. An in vitro enzyme assay that detects ADP turnover that is directly proportional to AMPK activity. This uses naive AMPK that is activated during the assay with MK-8722; type: functional; conditions: 30 µM
[4] = target: Sialic acid-binding Ig-like lectin 9 (Homo sapiens) (UniProt Q9Y336); test: Hs-Siglec9 ALPHAscreen SOP 20170721; conditions: 10 µM
[5] = tested on: Trypanosoma cruzi; test: Trypanosoma cruzi phosphomannomutase and mannose-1-phosphate guanylyltransferase assay; type: functional; conditions: 10 µM
[6] = target: T2, Arginase-2, mitochondrial (Homo sapiens) (UniProt P78540); test: in vitro enzyme assay to detect the production of urea directly proportional to the activity of Arginase II; type: functional; conditions: 33.3 µM; also: in the data most compounds retested in dose-response had high values
T2 sequence (whole entry): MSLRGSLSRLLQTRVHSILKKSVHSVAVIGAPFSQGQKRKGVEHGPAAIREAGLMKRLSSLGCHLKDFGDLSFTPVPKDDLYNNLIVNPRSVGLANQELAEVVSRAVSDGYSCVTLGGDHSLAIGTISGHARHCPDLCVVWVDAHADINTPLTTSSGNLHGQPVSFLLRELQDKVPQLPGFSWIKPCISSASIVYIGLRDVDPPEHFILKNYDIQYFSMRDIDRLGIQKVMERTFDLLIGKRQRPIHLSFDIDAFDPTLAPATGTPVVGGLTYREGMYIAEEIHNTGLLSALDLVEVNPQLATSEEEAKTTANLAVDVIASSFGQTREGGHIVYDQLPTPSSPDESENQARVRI

[7] = target: T3, Proteasome subunit beta (Trypanosoma cruzi) (UniProt O96673); test: Trypanosoma cruzi proteasome chymotrypsin-like activity (TcProtChymo) assay.; also: in the data most compounds retested in dose-response had high values; type: functional; conditions: 9.37 µM
T3 sequence (whole entry): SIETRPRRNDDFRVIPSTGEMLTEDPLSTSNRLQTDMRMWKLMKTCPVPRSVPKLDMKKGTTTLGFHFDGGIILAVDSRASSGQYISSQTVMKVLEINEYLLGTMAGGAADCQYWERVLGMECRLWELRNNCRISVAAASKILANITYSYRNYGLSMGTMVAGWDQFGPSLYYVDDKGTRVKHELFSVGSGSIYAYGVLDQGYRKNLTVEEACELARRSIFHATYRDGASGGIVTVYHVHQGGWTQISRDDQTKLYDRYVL

[8] = species on record: Homo sapiens; test: To identify inhibition of the IFN signalling (Jak-Stat) pathway via expression of an eGFP reporter gene under the control of an IFN-stimulated response element (ISRE) containing MxA promoter.; type: functional; conditions: 30 µM
[9] = target: T4, Tyrosyl-tRNA synthetase, putative (Trypanosoma cruzi (strain CL Brener)) (UniProt Q4DSP6); test: Trypanosoma cruzi tyrosyl tRNA synthetase (TcYRS) _High Tyrosine SOP; type: functional; conditions: 30 µM; also: in the data most compounds retested in dose-response had high values
T4 sequence (whole entry): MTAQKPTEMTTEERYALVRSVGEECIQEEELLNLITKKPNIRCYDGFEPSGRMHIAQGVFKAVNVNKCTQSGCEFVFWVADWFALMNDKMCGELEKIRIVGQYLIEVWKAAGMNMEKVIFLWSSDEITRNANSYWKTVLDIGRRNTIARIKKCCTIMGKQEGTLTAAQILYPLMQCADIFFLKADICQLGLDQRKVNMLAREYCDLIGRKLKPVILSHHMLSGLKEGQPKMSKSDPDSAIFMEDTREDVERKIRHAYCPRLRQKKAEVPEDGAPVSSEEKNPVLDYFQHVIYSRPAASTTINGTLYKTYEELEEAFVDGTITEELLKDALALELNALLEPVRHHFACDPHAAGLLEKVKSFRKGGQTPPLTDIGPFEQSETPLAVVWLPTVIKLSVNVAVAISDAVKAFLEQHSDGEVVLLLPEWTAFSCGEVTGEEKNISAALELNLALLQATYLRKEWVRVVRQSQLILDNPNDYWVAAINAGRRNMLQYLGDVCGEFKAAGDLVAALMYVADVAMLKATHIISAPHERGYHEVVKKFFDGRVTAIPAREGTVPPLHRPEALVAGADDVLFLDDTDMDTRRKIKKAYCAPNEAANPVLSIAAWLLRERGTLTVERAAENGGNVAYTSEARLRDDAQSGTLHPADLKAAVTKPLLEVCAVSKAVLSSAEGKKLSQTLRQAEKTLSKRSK

[10] = target: T4, Tyrosyl-tRNA synthetase, putative (Trypanosoma cruzi (strain CL Brener)); test: Trypanosoma cruzi tyrosyl tRNA synthetase (TcYRS) SOP; type: functional; conditions: 30 µM
[11] = target: Chromo domain-containing protein 1 (Saccharomyces cerevisiae (strain ATCC 204508 / S288c) (Baker's yeast)) (UniProt P32657); test: ScCHD-1 Enzyme Inhibition Assay; type: functional; conditions: 30 µM; also: in the data most compounds retested in dose-response had high values
Chain of Chromo domain-containing protein 1 (Saccharomyces cerevisiae (strain ATCC 204508 / S288c) (Baker's yeast)) (P32657 whole entry, the tested form may be a part): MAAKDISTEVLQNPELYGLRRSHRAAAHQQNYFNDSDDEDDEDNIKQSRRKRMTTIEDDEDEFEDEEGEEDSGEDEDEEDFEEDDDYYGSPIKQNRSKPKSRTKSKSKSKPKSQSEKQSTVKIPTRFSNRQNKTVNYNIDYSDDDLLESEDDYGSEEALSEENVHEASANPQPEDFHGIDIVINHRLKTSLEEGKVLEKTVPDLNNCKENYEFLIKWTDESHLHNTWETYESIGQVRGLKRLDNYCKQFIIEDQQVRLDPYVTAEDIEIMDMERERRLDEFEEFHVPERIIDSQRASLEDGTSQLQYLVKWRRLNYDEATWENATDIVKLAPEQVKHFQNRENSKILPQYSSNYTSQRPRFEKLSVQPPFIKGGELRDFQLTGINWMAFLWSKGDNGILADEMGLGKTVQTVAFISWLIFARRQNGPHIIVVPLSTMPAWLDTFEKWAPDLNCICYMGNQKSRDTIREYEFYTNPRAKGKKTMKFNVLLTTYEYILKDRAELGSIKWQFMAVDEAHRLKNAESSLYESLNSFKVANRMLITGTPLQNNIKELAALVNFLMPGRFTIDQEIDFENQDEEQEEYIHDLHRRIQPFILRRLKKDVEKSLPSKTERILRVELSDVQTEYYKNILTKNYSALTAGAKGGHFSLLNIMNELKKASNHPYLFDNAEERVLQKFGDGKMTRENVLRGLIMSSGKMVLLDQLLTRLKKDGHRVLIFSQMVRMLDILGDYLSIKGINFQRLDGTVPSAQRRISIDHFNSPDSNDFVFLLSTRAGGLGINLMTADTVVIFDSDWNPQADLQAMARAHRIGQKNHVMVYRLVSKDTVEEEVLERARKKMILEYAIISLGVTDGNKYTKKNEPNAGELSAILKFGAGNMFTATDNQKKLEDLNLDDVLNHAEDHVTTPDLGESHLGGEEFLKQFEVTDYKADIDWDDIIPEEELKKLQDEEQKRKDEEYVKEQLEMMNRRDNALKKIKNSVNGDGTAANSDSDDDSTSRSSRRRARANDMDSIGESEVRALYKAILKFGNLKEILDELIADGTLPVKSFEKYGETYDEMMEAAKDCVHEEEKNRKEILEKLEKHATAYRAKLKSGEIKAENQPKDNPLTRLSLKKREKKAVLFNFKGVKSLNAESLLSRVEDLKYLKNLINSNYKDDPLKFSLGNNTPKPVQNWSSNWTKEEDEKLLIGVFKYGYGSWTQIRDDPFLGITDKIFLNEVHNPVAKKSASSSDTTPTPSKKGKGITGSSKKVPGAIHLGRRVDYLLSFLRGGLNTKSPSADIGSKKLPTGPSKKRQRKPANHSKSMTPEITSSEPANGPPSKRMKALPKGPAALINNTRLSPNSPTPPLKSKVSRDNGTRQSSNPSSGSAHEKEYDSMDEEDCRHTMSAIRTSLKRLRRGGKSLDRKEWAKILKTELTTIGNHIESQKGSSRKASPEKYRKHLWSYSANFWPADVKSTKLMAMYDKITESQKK

Chain of Protein translocase subunit SecA (Escherichia coli (strain K12)) (P10408 whole entry): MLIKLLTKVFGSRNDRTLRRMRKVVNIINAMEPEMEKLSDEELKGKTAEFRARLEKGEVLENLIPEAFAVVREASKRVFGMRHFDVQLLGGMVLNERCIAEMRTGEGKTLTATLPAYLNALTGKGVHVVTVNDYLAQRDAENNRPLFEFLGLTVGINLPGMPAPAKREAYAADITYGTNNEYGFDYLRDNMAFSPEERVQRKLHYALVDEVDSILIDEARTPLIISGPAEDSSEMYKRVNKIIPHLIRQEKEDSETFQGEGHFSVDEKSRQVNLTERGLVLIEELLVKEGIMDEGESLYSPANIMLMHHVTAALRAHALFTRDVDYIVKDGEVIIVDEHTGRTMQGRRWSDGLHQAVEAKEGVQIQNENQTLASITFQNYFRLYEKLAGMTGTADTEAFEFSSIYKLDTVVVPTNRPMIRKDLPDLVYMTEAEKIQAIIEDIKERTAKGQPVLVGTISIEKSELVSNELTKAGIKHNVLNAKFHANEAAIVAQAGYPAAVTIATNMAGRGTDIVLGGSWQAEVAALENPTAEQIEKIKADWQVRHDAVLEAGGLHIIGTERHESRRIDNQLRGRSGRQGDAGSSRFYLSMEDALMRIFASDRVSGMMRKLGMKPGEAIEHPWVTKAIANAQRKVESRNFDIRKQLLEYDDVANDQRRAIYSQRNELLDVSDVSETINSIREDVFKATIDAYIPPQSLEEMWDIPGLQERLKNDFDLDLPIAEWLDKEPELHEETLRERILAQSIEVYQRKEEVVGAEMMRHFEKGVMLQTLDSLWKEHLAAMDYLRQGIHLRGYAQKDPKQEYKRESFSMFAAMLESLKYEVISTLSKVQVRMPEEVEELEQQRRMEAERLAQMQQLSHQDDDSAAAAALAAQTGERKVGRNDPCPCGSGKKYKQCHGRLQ
Chain of Sialic acid-binding Ig-like lectin 9 (Homo sapiens) (Q9Y336 whole entry): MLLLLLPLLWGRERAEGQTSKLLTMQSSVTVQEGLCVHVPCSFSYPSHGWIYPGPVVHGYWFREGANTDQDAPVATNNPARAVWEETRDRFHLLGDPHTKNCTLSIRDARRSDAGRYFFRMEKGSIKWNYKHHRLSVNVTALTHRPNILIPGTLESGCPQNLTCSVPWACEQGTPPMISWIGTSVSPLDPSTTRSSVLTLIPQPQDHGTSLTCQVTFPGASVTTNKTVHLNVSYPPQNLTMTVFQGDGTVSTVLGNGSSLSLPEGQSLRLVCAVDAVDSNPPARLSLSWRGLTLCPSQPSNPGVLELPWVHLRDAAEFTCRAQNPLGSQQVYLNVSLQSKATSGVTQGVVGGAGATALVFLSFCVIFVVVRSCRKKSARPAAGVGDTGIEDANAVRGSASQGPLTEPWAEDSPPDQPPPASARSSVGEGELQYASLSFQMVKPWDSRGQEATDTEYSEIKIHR

SMILES	Percent Effect [1] [%]	Percent Effect [2] [%]	Percent Effect [3] [%]	Percent Effect [4] [%]	Percent Effect [5] [%]	Percent Effect [6] [%]	Percent Effect [7] [%]	Percent Effect [8] [%]	Percent Effect [9] [%]	Percent Effect [10] [%]	Percent Effect [11] [%]
Cc1nc2c(c(N3CC=CC3)n1)CCN(Cc1ccoc1)CC2	-7.04	5.2	2.16	4.88	-1.87	1.38	9.65	-16.9	3.23	8.64	1.68
CCN(CC)CCNC(=O)c1cc(C(C)C)nc(N2CCCC2)n1	-0.4	20	1.03	-8.5	2.55	-24.1	12.8	20.4	0	12.8	80.8
CSc1ncc(C(=O)N2C[C@H]3CC[C@@H]2CN(Cc2ccccc2)C3)cn1	0.697	2.74	22.7	-2.06	-6.66	2.27	11	4.63	6.45	10	0.291
O=C(c1cccc(=O)[nH]1)N(Cc1ccsc1)CC1CCCO1 (configuration not stated)	-0.641	10.8	-7.24	6.17	-0.386	2.86	12.8	11.3	7.94	17.1	-1.82
CC(C)N1CC(C(=O)NCCc2csc(-c3ccncc3)n2)CC1=O (configuration not stated)	-0.366	20.8	5.98	-0.897	2.26	-11	14.3	21	6.45	16.1	-6.34
Cc1nccc(-c2cccc(NCC(=O)N3CCNC3=O)c2)n1	-3.58	21.1	-11.7	0.813	6.82	-1.44	11.2	16.4	10.3	28.4	-9.15
CN(C(=O)c1cccc2[nH]ncc12)C1CCN(c2ccccn2)CC1	-8.48	7.79	-0.81	-5.52	-4.6	-3.16	-4.12	30.5	0.952	2.35	-18.1
CCc1nccn1C1CCCN(C(=O)CCc2nccs2)C1 (configuration not stated)	-2	-5.41	-10.8	5.59	-0.66	-6.81	5.77	1.54	1.48	1.24	-1.72
CNC(=O)Cc1ccc(NC(=O)NC(C)C(C)C)cc1 (configuration not stated)	-2.02	10.5	3.68	1.41	1.66	0	8.53	-8.18	4.25	15.6	-3.23
CCN(CC)C(C(=O)NCc1ccc(N2CCCC2)nc1)C(C)C (configuration not stated)	-6	5.41	-3.6	6.67	-5.94	-4.41	11.9	10.1	2.46	1.24	-4.84
Cc1csc(N2CCCN(C(=O)C(C)n3ccnc3)CC2)n1 (configuration not stated)	-4.19	8.11	5.77	0.506	6.78	-2.77	-0.718	10.8	5.94	15.8	1.79
CN(C)S(=O)(=O)N1C[C@H](Oc2cccnc2)[C@H]2OCCC[C@H]21	-5.31	5.2	74	-1.91	-0.69	-4.52	3.65	10.9	0	-1.28	-8.75
CCn1cc(NC(=O)NCC(O)CN2CCCCC2)cn1 (configuration not stated)	-2.01	5.2	2.67	12.4	1.27	4	0.404	15.9	0	2.35	-9.62
COc1cc(C(=O)N(Cc2ccc(F)cc2)C2CC2)cc2c1OCCO2	0.816	7.89	1.68	-4.56	2.43	3.55	21.2	36.9	3.19	13	-3.44
Cc1cccnc1NC(=O)CC1(Cn2cnnn2)CCCCC1	-5.51	21.1	-0.535	3.53	1.66	1.18	9.11	-4.12	3.19	13	-13.8
Fc1cccc(Oc2ccc(CNCC3CNc4ccnn4C3)cn2)c1 (configuration not stated)	-2.95	13	-2.17	5.01	10.5	2.85	8.28	8.31	37.9	43.9	-12.1
Cc1nc(CN(C)C2CCN(Cc3sc(C)nc3C)C2)no1 (configuration not stated)	-3.5	7.89	-14.6	4.01	7.38	0	20.6	2.16	4.43	11.1	-3.08
Cc1nc(-c2ccccc2)n(CC(=O)N(C(C)C)C(C)C)n1	-0.812	18.9	-12.1	5.09	3.68	-9.62	15.3	14.6	9.36	23.5	-8.42
COCC(=O)N1CCC(c2nc3ccc(N4CCCC4)cn3n2)CC1	-3.58	5.48	-210	5.8	-4.96	1.2	10	-9.84	7.29	11.1	-3.02
CC(=O)Nc1nc(CN2CCn3c(nnc3C3CC3)C2)cs1	-1.36	5.41	0.348	6.61	5.11	-9.06	-3.59	2.7	0.99	11	-3.08
COCc1cc(NCc2cc(F)ccc2F)n2nccc2n1	-3.49	-2.74	-7.06	1.05	-5.68	2.27	5.15	15.9	2.15	7.5	-6.68
Cc1noc([C@@H]2CC[C@@H]3[C@@H](CCN3S(=O)(=O)C3CC3)O2)n1	0.234	8.11	10.7	-3.31	-4.3	3.33	17.2	4.51	5.94	11	6.55
